High-throughput results as filed in PubChem BioAssay.
IL1B secr inh: qHTS for Inhibitors of Inflammasome Signaling: IL-1-beta AlphaLISA Primary Screen | THP-1 LPS/ATP IL-1B secretion, AlphaLISA, 16 h; hits give low values | activity change, % at 57.5 µM | actives 4.7% (n = 360,000) | AID 743279, 2014; in the data active = activity change below about -50%; inconclusive = mostly about -30% to -49%
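THP-1 cells pretreated 1 hr with compounds (up to 57.5 uM final), then stimulated with LPS (250 ng/mL final) plus ATP (1.25 mM final); secreted IL-1B measured by AlphaLISA after 16 hr, decreased signal indicating inhibition.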
HT1080-NT tox: qHTS for induction of synthetic lethality in tumor cells producing 2HG: qHTS for the HT-1080-NT fibrosarcoma cell line; HT-1080-NT fibrosarcoma viability, CellTiter-Glo ATP luminescence, 48 h; AID 686970, 2013; actives 1.6% (n = 360,000); Potency, µM (highest dose often 46.1 µM), most hits filed as cytotoxic;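 note: NT is the 2HG producing partner of a matched IDH1 knockdown line; nearly all actives have a fitted effect of over 55% in size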
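A 48-hour cytotoxicity screen used HT-1080-NT cells plated 2 hours before compound delivery. ATP-based CellTiter-Glo luminescence measured viability, normalized to DMSO and no-cell controls.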
ELG1 DNA repair: qHTS screen for small molecules that inhibit ELG1-dependent DNA repair in human embryonic kidney (HEK293T) cells expressing luciferase-tagged ELG1. Potency, µM (highest dose often 46.1 µM), usual class: inhibitors. HEK293T ELG1-luciferase reporter, luminescence, 16 h; DNA damage induced by 5-fluorouridine. actives 2.3% (n = 330,000); note: nearly all actives have a fitted effect of over 55% in size
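Cells (2,000 per well) received 5-fluorouridine plus test compound or DMSO and were incubated 16 hr at 37 °C, 5% CO2. Luciferase activity was read by luminescence 30 min after ONE-Glo addition; signal suppression marked inhibition of damage-induced ELG1 function.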
TDP1 cell noCPT: qHTS for Inhibitors of human tyrosyl-DNA phosphodiesterase 1 (TDP1): qHTS in cells in absence of CPT; actives 15% (n = 420,000); Potency, µM (doses to about 46.2 µM), actives largely listed as inhibitors; AID 686978, 2013; DT40 Tdp1-/- hTDP1 cells, no CPT, ATP luminescence, 48 h; note: nearly all actives have a fitted effect of over 55% in size
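Chicken DT40 Tdp1-/- cells stably complemented with human TDP1 were seeded at 400 cells/well with DMSO in place of 20 nM camptothecin. After compound pinning, cells grew at least 48 hr at 37 °C; viability read by CellTiter-Glo luminescence.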
DT40 TDP1 CPT: qHTS for Inhibitors of human tyrosyl-DNA phosphodiesterase 1 (TDP1): qHTS in cells in presence of CPT. chicken DT40 Tdp1-/-;hTDP1 cells + 20 nM CPT, ATP luminescence, 48 h. Potency, µM (series often up to 46.2 µM), usual class: inhibitors. actives 12% (n = 420,000). AID 686979, 2013; note: nearly all actives have a fitted effect of over 55% in size
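Chicken DT40 Tdp1-/- cells stably complemented with human TDP1 were seeded at 400 cells/well in medium containing 20 nM camptothecin, exposed to pin-transferred compounds, and grown at 37 °C for at least 48 hr. Viability was read as ATP luminescence.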
HT1080 IDH1KD tx: qHTS for induction of synthetic lethality in tumor cells producing 2HG: qHTS for the HT-1080-IDH1KD cell line; HT-1080 IDH1 knockdown viability, ATP luminescence, 48 h; Potency, µM (titrated, usually from 46.1 µM), most hits filed as cytotoxic; actives 2% (n = 360,000); AID 686971, 2013
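Cytotoxicity counter-line: IDH1KD HT-1080, 48 h, CellTiter-Glo. Curves classed by r2, magnitude and activity.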
Hits are given with their value; [ ] = remark or other dose. This is a sample that favours compounds with a hit; in the whole collection about 19% have one here. Unless noted, calls come from the whole dose curve; as a rule, active = well fitted curve in the direction sought with a large enough effect; inconclusive = small, poorly fitted or top-dose-only effect, or another doubt; inactive = no such curve, though single readings can be large; an effect the other way counts as inactive or inconclusive.

`CC(=O)Nc1cccc(-c2ccnc3c2CC(C)(C(=O)Nc2cccc(C(F)(F)F)c2)O3)c1` (stereo unspecified) gave IL1B secr inh inactive, HT1080-NT tox inconclusive, TDP1 cell noCPT 16µM, DT40 TDP1 CPT 13µM and HT1080 IDH1KD tx inconclusive.
CCn1c(C)cc(C(=O)CN2C(=O)c3ccccc3S2(=O)=O)c1C was read as IL1B secr inh inactive, HT1080-NT tox inactive, ELG1 DNA repair inconclusive, TDP1 cell noCPT inactive, DT40 TDP1 CPT inactive and HT1080 IDH1KD tx inactive.
Cc1cc(C(F)(F)F)c2sc(N)nc2n1 was read as IL1B secr inh inactive, HT1080-NT tox inactive, ELG1 DNA repair inconclusive, TDP1 cell noCPT inactive, DT40 TDP1 CPT inactive and HT1080 IDH1KD tx inactive[9.24 µM].
`CCc1nn(CC(=O)NCCCOC)c(=O)c2cc3ccccc3n12` gave TDP1 cell noCPT inactive and DT40 TDP1 CPT inactive.
`O=C(Nc1cccc(F)c1)N1CC[C@@]2(CCCN(C(=O)c3cnccn3)C2)C1` gave TDP1 cell noCPT inactive and DT40 TDP1 CPT inactive.
Screening CC(C)(C)c1cc(C(=O)NC2CC2)n(Cc2ccc(F)cc2)n1 returned IL1B secr inh inactive, HT1080-NT tox inactive, ELG1 DNA repair inactive, TDP1 cell noCPT inactive, DT40 TDP1 CPT inactive and HT1080 IDH1KD tx inactive.
`O=C(NNS(=O)(=O)c1ccccc1[N+](=O)[O-])c1cccnc1` gave IL1B secr inh inactive, HT1080-NT tox inactive, ELG1 DNA repair inactive, TDP1 cell noCPT inconclusive, DT40 TDP1 CPT inconclusive and HT1080 IDH1KD tx inactive.
Screening CCCCN(C(=O)Cc1ccc2c(c1)OCCO2)c1c(N)n(CC(C)C)c(=O)[nH]c1=O returned IL1B secr inh inactive, HT1080-NT tox inactive, ELG1 DNA repair inconclusive, TDP1 cell noCPT inactive, DT40 TDP1 CPT inactive and HT1080 IDH1KD tx inactive.
`COc1ccc(CCNC(=O)C(=O)NCC(c2ccco2)S(=O)(=O)c2ccccc2)cc1` (stereo unspecified) gave TDP1 cell noCPT inactive and DT40 TDP1 CPT inactive.
For CCCCCNC(=O)C(c1ccc(C(F)(F)F)cc1)n1c(=O)c(-c2ccco2)nc2ccccc21 (stereo unspecified) the results were IL1B secr inh inactive, HT1080-NT tox inconclusive, TDP1 cell noCPT 18µM, DT40 TDP1 CPT inconclusive and HT1080 IDH1KD tx inactive.
Screening CC1N(C)c2cc(NC(=O)c3cccs3)c(P(=O)(Nc3ccc([N+](=O)[O-])cc3)N3CCOCC3)cc2C1(C)C (stereo unspecified) returned IL1B secr inh -57.9, HT1080-NT tox inactive, ELG1 DNA repair 18.3µM, TDP1 cell noCPT 18.4µM, DT40 TDP1 CPT inconclusive and HT1080 IDH1KD tx inactive.
CC(=O)Nc1ccc(-c2ccnc3c2CC(C)(C(=O)Nc2cccc(OC(F)(F)F)c2)O3)cc1 (stereo unspecified) was read as IL1B secr inh inactive, HT1080-NT tox 26µM, TDP1 cell noCPT 16µM, DT40 TDP1 CPT inconclusive and HT1080 IDH1KD tx inconclusive.
`COc1ccc(OCC(=O)Nc2cc(NC(=O)c3ccco3)ccc2OC)cc1` gave IL1B secr inh -55, HT1080-NT tox inactive, ELG1 DNA repair inconclusive, TDP1 cell noCPT inconclusive, DT40 TDP1 CPT inactive and HT1080 IDH1KD tx inactive.
COCCn1c(=O)c(-c2cccs2)nc2cnc(OCc3ccccc3)nc21 was read as TDP1 cell noCPT inactive and DT40 TDP1 CPT inactive.
`O=C(C[C@H]1C[C@@H]2c3cc(NC(=O)c4ccc5c(c4)OCO5)ccc3O[C@@H]2[C@H](CO)O1)NCc1cc(F)ccc1F` gave IL1B secr inh inactive, HT1080-NT tox inactive, TDP1 cell noCPT 26µM, DT40 TDP1 CPT inconclusive and HT1080 IDH1KD tx inactive.
`COc1ccc(OC)c(NS(=O)(=O)c2ccc(-n3cccn3)cc2)c1` gave IL1B secr inh inactive, HT1080-NT tox inactive, TDP1 cell noCPT 10µM, DT40 TDP1 CPT inconclusive and HT1080 IDH1KD tx inactive.
For c1ccc(CCNc2nnnn2-c2ccccc2)cc1 the results were IL1B secr inh inactive, HT1080-NT tox inactive, ELG1 DNA repair inactive, TDP1 cell noCPT inconclusive, DT40 TDP1 CPT inactive and HT1080 IDH1KD tx inactive.
For O=C(Nc1ccc(Cl)c(S(=O)(=O)N2CCOCC2)c1)C1=NN(c2ccccc2)C(=O)CC1 the results were IL1B secr inh inactive, HT1080-NT tox inactive, ELG1 DNA repair 29.1µM, TDP1 cell noCPT inconclusive, DT40 TDP1 CPT inactive and HT1080 IDH1KD tx inactive.
`CC(=O)C1CCC2C3CC=C4N(C)C(=O)CCC4(C)C3CCC12C` (stereo unspecified) gave IL1B secr inh inactive, HT1080-NT tox inactive, TDP1 cell noCPT inactive, DT40 TDP1 CPT inactive and HT1080 IDH1KD tx inactive.
Screening COc1cc(NC(=O)c2cc(-c3ccccc3Cl)on2)cc(OC)c1OC returned IL1B secr inh -81, HT1080-NT tox inconclusive, ELG1 DNA repair 9.2µM, TDP1 cell noCPT 2.9µM, DT40 TDP1 CPT 2.9µM and HT1080 IDH1KD tx inconclusive.
C=CCn1c(SCCC)nc2ccccc2c1=O was read as TDP1 cell noCPT inconclusive and DT40 TDP1 CPT inactive.
For Cc1csc(NC(=O)C2CCCN(S(=O)(=O)c3ccc(Br)s3)C2)n1 (stereo unspecified) the results were IL1B secr inh inactive, HT1080-NT tox inactive, ELG1 DNA repair inconclusive, TDP1 cell noCPT 18µM, DT40 TDP1 CPT 16µM and HT1080 IDH1KD tx inactive.
CCCCC(CC)C(=O)N1CCN(C(=O)c2ccco2)CC1 (stereo unspecified) was read as IL1B secr inh inactive, HT1080-NT tox inactive, ELG1 DNA repair inactive, TDP1 cell noCPT inactive, DT40 TDP1 CPT inactive and HT1080 IDH1KD tx inactive.
For CC1=C(SCc2ccccc2)C(=O)c2ccccc2C1=O the results were IL1B secr inh -70, HT1080-NT tox 9.2µM, TDP1 cell noCPT 3.3µM, DT40 TDP1 CPT 2.6µM and HT1080 IDH1KD tx 26µM.
N#C/C(=C\c1ccc2c(c1)OCCO2)C(=O)Nc1ccc(C(=O)O)cc1 was read as IL1B secr inh inactive, HT1080-NT tox inactive, ELG1 DNA repair inconclusive, TDP1 cell noCPT inactive, DT40 TDP1 CPT inactive and HT1080 IDH1KD tx inactive.
Screening CCCCn1nc(C(=O)Nc2ccc(-n3cnnn3)cc2)c2ccccc2c1=O returned IL1B secr inh inactive, HT1080-NT tox inactive, ELG1 DNA repair 7.3µM, TDP1 cell noCPT inactive, DT40 TDP1 CPT inconclusive and HT1080 IDH1KD tx inactive.
CCOc1ccc(NC(=O)N(Cc2c[nH]c3ccccc23)C2CCCCC2)cc1 was read as TDP1 cell noCPT 18µM and DT40 TDP1 CPT 8.2µM.
